Assay results from PubChem BioAssay AID1159580 (chemical genetic matrix, 2015).
Where “and” joins values, the source holds several entries; their conditions need not be identical. Equal entries are not always repeated. Among all 5,500 compounds or so, about 2,000 (36%) were called active. Not shown: some 18% with an inconclusive outcome. Cut-off read from the data, not from the text of the source: active = normalized growth mostly below about 0.91 (no sharp cut-off); inconclusive = no clear call, values can overlap the other calls; inactive = mostly above about 0.92. This is one part of the list.

Assay: chemical genetic growth profiling, strain panel (AID 1159580);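 note: tested at 20 µM; growth read once vehicle control cultures reached saturation at 30 °C; 1 = growth at the plate median or of vehicle wells; lower values mean less growth of the strain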
Settings: S. cerevisiae deletion strains, growth OD

Measured: normalized growth

CC(C)N1C(=O)c2ccccc2NS1(=O)=O
inactive: locus YAL013W, strain DEP1, stronger effect = lower value 1 | locus YAL021C, strain ccr4, stronger effect = lower value 0.947 | locus YAL026C, strain drs2, stronger effect = lower value 0.976 | locus YAL030W, strain snc1, stronger effect = lower value 0.963 | locus YBL061C, strain skt5, stronger effect = lower value 0.973 | locus YBR009C, strain hhf1, stronger effect = lower value 0.961 | locus YBR021W, strain FUR4, stronger effect = lower value 0.966 | locus YBR023C, strain chs3, stronger effect = lower value 0.983 | locus YBR171W, strain sec66, stronger effect = lower value 0.968 | locus YBR229C, strain ROT2, stronger effect = lower value 1 | locus YBR231C, strain swc5, stronger effect = lower value 0.994 | locus YBR279W, strain paf1, stronger effect = lower value 0.977 | locus YCL011C, strain gbp2, stronger effect = lower value 0.962 | locus YCL016C, strain dcc1, stronger effect = lower value 0.969 | locus YCL029C, strain bik1, stronger effect = lower value 0.999 | locus YCL069W, strain vba3, stronger effect = lower value 0.969 | locus YCR088W, strain abp1, stronger effect = lower value 0.978 | locus YDL005C, strain med2, stronger effect = lower value 0.973 | locus YDL035C, strain GPR1, stronger effect = lower value 1.01 | locus YDL040C, strain nat1, stronger effect = lower value 0.972 | locus YDL074C, strain BRE1, stronger effect = lower value 1.02 | locus YDL101C, strain DUN1, stronger effect = lower value 1.01 | locus YDL134C, strain PPH21, stronger effect = lower value 0.998 | locus YDL185W, strain tfp1, stronger effect = lower value 1 | locus YDL192W, strain arf1, stronger effect = lower value 1.01 | locus YDR001C, strain nth1, stronger effect = lower value 0.955 | locus YDR069C, strain doa4, stronger effect = lower value 0.995 | locus YDR101C, strain arx1, stronger effect = lower value 0.999 | locus YDR137W, strain rgp1, stronger effect = lower value 0.971 | locus YDR150W, strain NUM1, stronger effect = lower value 0.996 | locus YDR159W, strain sac3, stronger effect = lower value 1.02 | locus YDR162C, strain NBP2, stronger effect = lower value 1.02 | locus YDR195W, strain ref2 0.935 | locus YDR297W, strain sur2, stronger effect = lower value 0.988 | locus YDR318W, strain mcm21, stronger effect = lower value 1.01 | locus YDR334W, strain swr1, stronger effect = lower value 0.957 | locus YDR335W, strain msn5, stronger effect = lower value 0.978 | locus YDR388W, stronger effect = lower value 0.998 | locus YDR392W, strain spt3, stronger effect = lower value 1.02 | locus YDR502C, strain sam2, stronger effect = lower value 1.01 | locus YEL003W, strain gim4, stronger effect = lower value 0.973 | locus YEL037C, strain rad23, stronger effect = lower value 0.976 | locus YEL061C, strain CIN8 (second series), stronger effect = lower value 0.966 | locus YEL061C, strain CIN8, stronger effect = lower value 0.992 | locus YER015W, strain faa2, stronger effect = lower value 0.966 | locus YER016W, strain bim1, stronger effect = lower value 0.965 | locus YER110C, stronger effect = lower value 1 | locus YER111C, strain swi4, stronger effect = lower value 0.979 | locus YER155C, strain BEM2 (second series), stronger effect = lower value 1 | locus YER155C, strain BEM2, stronger effect = lower value 0.994 | locus YER167W, strain BCK2, stronger effect = lower value 1 | locus YFR010W, strain ubp6, stronger effect = lower value 0.96 | locus YGL078C, strain dbp3, stronger effect = lower value 0.993 | locus YGL086W, strain mad1, stronger effect = lower value 0.996 | locus YGL167C, strain pmr1, stronger effect = lower value 0.958 | locus YGL173C, strain kem1, stronger effect = lower value 0.979 | locus YGL227W, strain vid30, stronger effect = lower value 0.989 | locus YGL240W, strain doc1, stronger effect = lower value 1 | locus YGL248W, strain PDE1, stronger effect = lower value 1.01 | locus YGL253W, strain hxk2, stronger effect = lower value 0.984 | locus YGR078C, strain PAC10, stronger effect = lower value 0.995 | locus YGR135W, strain pre9, stronger effect = lower value 1.01 | locus YGR229C, strain SMI1, stronger effect = lower value 1.02 | locus YGR252W, strain gcn5, stronger effect = lower value 1.01 | locus YHR013C, strain ard1, stronger effect = lower value 0.95 | locus YHR027C, strain rpn1, stronger effect = lower value 0.968 | locus YHR030C, strain SLT2, stronger effect = lower value 0.972 and 0.994 | locus YHR079C, strain IRE1 (second series), stronger effect = lower value 1 | locus YHR079C, strain IRE1, stronger effect = lower value 0.982 | locus YHR094C, strain hxt1, stronger effect = lower value 0.996 | locus YHR129C, strain ARP1, stronger effect = lower value 0.996 | locus YHR142W, strain chs7, stronger effect = lower value 0.962 | locus YHR200W, strain rpn10, stronger effect = lower value 0.995 | locus YIL066C, strain RNR3, stronger effect = lower value 1.03 | locus YIL073C, strain SPO22, stronger effect = lower value 1.07 | locus YIL125W, strain kgd1, stronger effect = lower value 1.01 | locus YIR030C, strain dcg1, stronger effect = lower value 0.997 | locus YJL092W, strain hpr5, stronger effect = lower value 0.971 | locus YJL095W, strain BCK1 (second series), stronger effect = lower value 0.969 | locus YJL095W, strain BCK1, stronger effect = lower value 1.01 and 0.986 | locus YJL115W, strain asf1, stronger effect = lower value 0.956 | locus YJL129C, strain trk1, stronger effect = lower value 0.961 | locus YJL134W, strain LCB3, stronger effect = lower value 1 | locus YJL154C, strain vps35, stronger effect = lower value 0.963 | locus YJL164C, strain tpk1, stronger effect = lower value 0.988 | locus YJL166W, strain qcr8, stronger effect = lower value 0.987 | locus YJL168C, strain set2, stronger effect = lower value 1 | locus YJL187C, strain SWE1 (second series), stronger effect = lower value 0.997 | locus YJR043C, strain POL32, stronger effect = lower value 1 | locus YJR066W, strain TOR1, stronger effect = lower value 0.962 | locus YJR075W, strain HOC1, stronger effect = lower value 1.02
